{"source": "PubChem BioAssay (NCI)", "note": "This is part of a sample that, as a whole, favours compounds with a hit. Of some 83,000 tested, about 20% had one in any assay.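 Values shown are percent growth following 48 h exposure of cells in 96-well plates to a single concentration of compound; below 10 was considered active.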 A number with no mark means an inactive call. The source made the active and inactive calls."}
{"test_system": "MDA-MB-435 melanoma", "assay": "NCI-60 one-dose screen, 48 h (100 = growth as untreated, 0 = no growth, -100 = all killed)", "settings": "10 µM unless noted"}
{"smiles": "CSc1ccc(-c2n[nH]nc2-c2cc3ccccc3s2)cc1", "growth": "-19% (active)"}
{"smiles": "Clc1ccc2c(NCCCNc3nc(-n4ccnc4)nc4ccccc34)ccnc2c1", "growth": "92.6%"}
{"smiles": "CN1CCN(c2nc(NCCCNc3ccnc4cc(Cl)ccc34)c3ccccc3n2)CC1", "growth": "-22.4% (active)"}
{"smiles": "CN(C)c1ccc(NC(=O)c2ccc(/C=C/C(=O)c3ncc[nH]3)cc2)cc1", "growth": "51.7%"}
{"smiles": "COc1ccc(S(=O)(=O)N2CCCCC2)cc1NC(=O)c1[nH]c(C)c2c1CCCCC2=O", "growth": "21.7%"}
{"smiles": "CCn1c(O)c(/C=N/NC(=O)C(C)c2ccc(CC(C)C)cc2)sc1=S", "note": "(stereo unspecified)", "growth": "-44.4% (active)"}
{"smiles": "Cc1nn(-c2cc(=O)[nH]c3ccc(Cl)cc23)c(N)c1C#N", "growth": "103%"}
{"smiles": "O=C1/C(=C(/c2ccccc2)N2CCOCC2)Cc2ccccc21", "growth": "12.6%"}
{"smiles": "O=C(COc1cccc(/C=C2\\COc3ccccc3C2=O)c1)Nc1nccs1", "growth": "53.5%"}
{"smiles": "CCN=C1C=CC(=C(c2ccc(N)cc2)c2ccc(N(CC)CC)c(C)c2)C=C1", "growth": "-41.2% (active)"}
{"smiles": "O=C(C(=O)c1ccc2c(c1)OCO2)c1ccc2c(c1)OCO2", "growth": "114%"}
{"smiles": "COc1ccc(/C=C2\\Oc3cc(OCCCCN4CCCC4)ccc3C2=O)cc1", "growth": "96.5%"}
{"smiles": "COc1cc(-c2nn(-c3ccc(Br)cc3)cc2C(=O)O)ccc1O", "growth": "97%"}
{"smiles": "O=c1ccccc(-c2ccc(-c3ccco3)cc2)c1O", "growth": "26.3%"}
{"smiles": "Cn1cc(C(=O)c2nc(-c3c[nH]c4ccc(Br)cc34)no2)c2cc(F)ccc21", "growth": "100%"}
{"smiles": "COc1ccc(O)c(N=Nc2nccs2)c1", "growth": "104%"}
{"smiles": "CCc1nc(N)nc(N)c1C#CC(C)c1cc(-c2ccnc(C)c2)c2oc(C)nc2c1", "note": "(stereo unspecified)", "growth": "19.4%"}
{"smiles": "CC(=O)Nc1ccc(-n2c(O)c(/C=N/NC(=O)Cc3ccccc3Nc3c(Cl)cccc3Cl)sc2=S)cc1", "growth": "109%"}
{"smiles": "O=Nc1c(O)c(Cl)cc2ccccc12", "growth": "91.8%"}
{"smiles": "FC(F)(F)c1ccc(-c2cn3nc(-c4c[nH]c5ccc(Br)cc45)sc3n2)cc1", "growth": "100%"}
{"smiles": "Cn1cc(-c2nonc2-c2c[nH]c3ccccc23)c2cccnc21", "growth": "-22.6% (active)"}
{"smiles": "Cn1cc(-c2nonc2-c2cn(C)c3ccc(F)cc23)c2ccccc21", "growth": "-26% (active)"}
{"smiles": "Brc1ccc(-c2csc(Nc3ccccn3)n2)cc1", "growth": "88.5%"}
{"smiles": "Clc1ccc2c(NCCNc3nc(N4CCOCC4)nc4ccccc34)ccnc2c1", "growth": "-8.79% (active)"}
{"smiles": "COc1ccc(-c2cc(-c3ccc(Nc4ccnc5cc(Cl)ccc45)cc3)nc(N3CCOCC3)n2)cc1", "growth": "10.1%"}
{"smiles": "COc1cc2c(cc1-c1c(C)noc1C)ncc1nc(C3CCCC3)n([C@H](C)COC(F)F)c12", "growth": "32.4%"}
{"smiles": "CCOc1cc2ncc(C#N)c(Nc3ccc(OCc4cccc(F)c4)c(Cl)c3)c2cc1NC(=O)CCCCC1CCSS1", "note": "(stereo unspecified)", "growth": "99%"}
{"smiles": "Oc1ccccc1-c1nnc(CNc2ccc(Cl)cc2)o1", "growth": "33.8%"}
{"smiles": "COc1cc2c(cc1-c1c(C)noc1C)ncc1nc(C3CCCCC3)n([C@H](C)COC(F)F)c12", "growth": "34.1%"}
{"smiles": "COc1cc(/C=C/C(=O)Nc2cccnc2Nc2ccc(F)cc2)cc(OC)c1OC", "growth": "97.4%"}
{"smiles": "Cn1c(NCCc2ccc(O)c(O)c2)nc2c1c(=O)n(Cc1ccc(Cl)c(Cl)c1)c(=O)n2C", "growth": "73%"}
{"smiles": "Cc1ccc(C2=NN3C(C2)c2cc(Br)ccc2OC32CCN(Cc3ccccc3)CC2)o1", "note": "(stereo unspecified)", "growth": "94%"}
{"smiles": "O=C1/C(=C/C(Cl)=C/c2ccccc2)SC(=S)N1CCc1ccc(O)cc1", "growth": "-30.7% (active)"}
{"smiles": "NC(=O)c1cc(Br)ccc1NC(=O)/C=C/c1ccccc1", "growth": "-7.27% (active)"}
{"smiles": "CC(O)CN(CC(C)O)c1ccc2c(c1)Cc1cc([N+](=O)[O-])ccc1-2", "note": "(stereo unspecified)", "growth": "98.7%"}
{"smiles": "C=C1C(=O)O[C@H]2[C@H]1CC/C(COC(=O)c1cc3cc(OC)ccc3[nH]1)=C\\CC[C@@]1(C)O[C@@H]21", "growth": "-91.9% (active)"}
{"smiles": "COc1cc(C(=O)/C=C/c2cccnc2Nc2ccc(Cl)cc2)cc(OC)c1OC", "growth": "-58% (active)"}
{"smiles": "O=c1cc(CSc2nnc(SCc3cc(=O)oc4c3ccc3ccccc34)o2)c2ccc3ccccc3c2o1", "growth": "112%"}
{"test_system": "SW-620 colon", "assay": "NCI-60 one-dose screen, 48 h (100 = growth as untreated, 0 = no growth, -100 = all killed)", "settings": "10 µM unless noted"}
{"smiles": "CSc1ccc(-c2n[nH]nc2-c2cc3ccccc3s2)cc1", "growth": "23.7%"}
{"smiles": "Clc1ccc2c(NCCCNc3nc(-n4ccnc4)nc4ccccc34)ccnc2c1", "growth": "89.8%"}
{"smiles": "CN1CCN(c2nc(NCCCNc3ccnc4cc(Cl)ccc34)c3ccccc3n2)CC1", "growth": "15.7%"}
{"smiles": "CN(C)c1ccc(NC(=O)c2ccc(/C=C/C(=O)c3ncc[nH]3)cc2)cc1", "growth": "21.1%"}
{"smiles": "COc1ccc(S(=O)(=O)N2CCCCC2)cc1NC(=O)c1[nH]c(C)c2c1CCCCC2=O", "growth": "54%"}
{"smiles": "CCn1c(O)c(/C=N/NC(=O)C(C)c2ccc(CC(C)C)cc2)sc1=S", "note": "(stereo unspecified)", "growth": "27.3%"}
{"smiles": "Cc1nn(-c2cc(=O)[nH]c3ccc(Cl)cc23)c(N)c1C#N", "growth": "98.7%"}
{"smiles": "O=C1/C(=C(/c2ccccc2)N2CCOCC2)Cc2ccccc21", "growth": "0.554% (active)"}
{"smiles": "O=C(COc1cccc(/C=C2\\COc3ccccc3C2=O)c1)Nc1nccs1", "growth": "-40.7% (active)"}
{"smiles": "CCN=C1C=CC(=C(c2ccc(N)cc2)c2ccc(N(CC)CC)c(C)c2)C=C1", "growth": "4.24% (active)"}
{"smiles": "O=C(C(=O)c1ccc2c(c1)OCO2)c1ccc2c(c1)OCO2", "growth": "90.6%"}
{"smiles": "COc1ccc(/C=C2\\Oc3cc(OCCCCN4CCCC4)ccc3C2=O)cc1", "growth": "13.4%"}
{"smiles": "COc1cc(-c2nn(-c3ccc(Br)cc3)cc2C(=O)O)ccc1O", "growth": "105%"}
{"smiles": "O=c1ccccc(-c2ccc(-c3ccco3)cc2)c1O", "growth": "27.8%"}
{"smiles": "Cn1cc(C(=O)c2nc(-c3c[nH]c4ccc(Br)cc34)no2)c2cc(F)ccc21", "growth": "95.3%"}
{"smiles": "COc1ccc(O)c(N=Nc2nccs2)c1", "growth": "62.3%"}
{"smiles": "CCc1nc(N)nc(N)c1C#CC(C)c1cc(-c2ccnc(C)c2)c2oc(C)nc2c1", "note": "(stereo unspecified)", "growth": "16.9%"}
{"smiles": "CC(=O)Nc1ccc(-n2c(O)c(/C=N/NC(=O)Cc3ccccc3Nc3c(Cl)cccc3Cl)sc2=S)cc1", "growth": "96.5%"}
{"smiles": "O=Nc1c(O)c(Cl)cc2ccccc12", "growth": "46.2%"}
{"smiles": "FC(F)(F)c1ccc(-c2cn3nc(-c4c[nH]c5ccc(Br)cc45)sc3n2)cc1", "growth": "97.3%"}
{"smiles": "Cn1cc(-c2nonc2-c2c[nH]c3ccccc23)c2cccnc21", "growth": "14.1%"}
{"smiles": "Cn1cc(-c2nonc2-c2cn(C)c3ccc(F)cc23)c2ccccc21", "growth": "22%"}
{"smiles": "Brc1ccc(-c2csc(Nc3ccccn3)n2)cc1", "growth": "103%"}
{"smiles": "Clc1ccc2c(NCCNc3nc(N4CCOCC4)nc4ccccc34)ccnc2c1", "growth": "11.2%"}
{"smiles": "COc1ccc(-c2cc(-c3ccc(Nc4ccnc5cc(Cl)ccc45)cc3)nc(N3CCOCC3)n2)cc1", "growth": "8.98% (active)"}
{"smiles": "COc1cc2c(cc1-c1c(C)noc1C)ncc1nc(C3CCCC3)n([C@H](C)COC(F)F)c12", "growth": "57.5%"}
{"smiles": "CCOc1cc2ncc(C#N)c(Nc3ccc(OCc4cccc(F)c4)c(Cl)c3)c2cc1NC(=O)CCCCC1CCSS1", "note": "(stereo unspecified)", "growth": "99.4%"}
{"smiles": "Oc1ccccc1-c1nnc(CNc2ccc(Cl)cc2)o1", "growth": "29.4%"}
{"smiles": "COc1cc2c(cc1-c1c(C)noc1C)ncc1nc(C3CCCCC3)n([C@H](C)COC(F)F)c12", "growth": "58.7%"}
{"smiles": "COc1cc(/C=C/C(=O)Nc2cccnc2Nc2ccc(F)cc2)cc(OC)c1OC", "growth": "106%"}
{"smiles": "Cn1c(NCCc2ccc(O)c(O)c2)nc2c1c(=O)n(Cc1ccc(Cl)c(Cl)c1)c(=O)n2C", "growth": "76.5%"}
{"smiles": "Cc1ccc(C2=NN3C(C2)c2cc(Br)ccc2OC32CCN(Cc3ccccc3)CC2)o1", "note": "(stereo unspecified)", "growth": "97.2%"}
{"smiles": "O=C1/C(=C/C(Cl)=C/c2ccccc2)SC(=S)N1CCc1ccc(O)cc1", "growth": "4.79% (active)"}
{"smiles": "NC(=O)c1cc(Br)ccc1NC(=O)/C=C/c1ccccc1", "growth": "29.1%"}
{"smiles": "CC(O)CN(CC(C)O)c1ccc2c(c1)Cc1cc([N+](=O)[O-])ccc1-2", "note": "(stereo unspecified)", "growth": "99%"}
{"smiles": "C=C1C(=O)O[C@H]2[C@H]1CC/C(COC(=O)c1cc3cc(OC)ccc3[nH]1)=C\\CC[C@@]1(C)O[C@@H]21", "growth": "-75.7% (active)"}
{"smiles": "COc1cc(C(=O)/C=C/c2cccnc2Nc2ccc(Cl)cc2)cc(OC)c1OC", "growth": "-71.5% (active)"}
{"smiles": "O=c1cc(CSc2nnc(SCc3cc(=O)oc4c3ccc3ccccc34)o2)c2ccc3ccccc3c2o1", "growth": "98.1%"}
